TSHR antagonist – blocks TSH signaling through the human TSH receptor; AID 504810; TSHR-expressing cells, TSH-stimulated cAMP HTRF, 2 h; hits give low values; P16473; activity change, negative = inhibition, % at 11.5 µM; 0.2% of 330,000 active;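 active = activity change below a set negative limit, meaning inhibition stronger than a set level, cut at about -70% in these data; inconclusive = activity change between two set negative limits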; also: % is scaled to controls: 0 for no effect and ±100 for the full control effect
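Freshly harvested TSHR cells receive pin-tooled compound, then EC80 TSH at 4nM final. After 2 hours at 37 deg C, antibody in lysis buffer and cAMP-d2 are added; 30 minutes at ambient temperature precede the HTRF read.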
TCR activator – activators of T cell receptors; primary human leukocytes, anti-CD3, IL-2 HTRF, 48 h; Potency, µM (titrated, usually from 9.22 µM), inactives show top-dose activation of IL-2 secretion, usual class: activators; 330,000 tested, under 10 active; AID 504894; also: % of control where 0% means no effect
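Primary human leukocytes receive a-CD3 beads and test compound and are incubated 48 hr. Secreted IL-2 is then assayed by HTRF, measuring 665nm acceptor emission after 320nm excitation of the europium donor.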
p53 reactivation – restores transcriptional activity of mutant p53; H1299 p53-A138V BP100-luciferase reporter, luminescence, 24 h; Potency, µM (doses to about 92.2 µM), for inactives: at the highest dose activity change, positive = activation, actives largely listed as activators; 0.063% of 320,000 active; also: potency is read from the fitted curve at half-maximal effect; % of control where 0% means no effect; nearly all actives have a fitted effect of over 45% in size
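p53-null H1299 cells stably carrying temperature-sensitive p53-A138V and a BP100-luciferase reporter were pinned with compounds (4-point, 1:5 series) and held 24 hrs at 37 deg C. Luminescence was read 10 min after detection reagent.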
GLS inhibitor – inhibitors of human glutaminase (GLS); O94925; GLS enzymatic activity, qHTS titration; Potency, µM (series often up to 45.5 µM), inactives show at the top dose activity change, negative = inhibition, actives largely listed as inhibitors; 0.21% of 410,000 active; AID 624170; also: potency is read from the fitted curve at half-maximal effect; % is scaled to controls: 0 for no effect and ±100 for the full control effect
Target sequence (O94925 whole entry, looked up): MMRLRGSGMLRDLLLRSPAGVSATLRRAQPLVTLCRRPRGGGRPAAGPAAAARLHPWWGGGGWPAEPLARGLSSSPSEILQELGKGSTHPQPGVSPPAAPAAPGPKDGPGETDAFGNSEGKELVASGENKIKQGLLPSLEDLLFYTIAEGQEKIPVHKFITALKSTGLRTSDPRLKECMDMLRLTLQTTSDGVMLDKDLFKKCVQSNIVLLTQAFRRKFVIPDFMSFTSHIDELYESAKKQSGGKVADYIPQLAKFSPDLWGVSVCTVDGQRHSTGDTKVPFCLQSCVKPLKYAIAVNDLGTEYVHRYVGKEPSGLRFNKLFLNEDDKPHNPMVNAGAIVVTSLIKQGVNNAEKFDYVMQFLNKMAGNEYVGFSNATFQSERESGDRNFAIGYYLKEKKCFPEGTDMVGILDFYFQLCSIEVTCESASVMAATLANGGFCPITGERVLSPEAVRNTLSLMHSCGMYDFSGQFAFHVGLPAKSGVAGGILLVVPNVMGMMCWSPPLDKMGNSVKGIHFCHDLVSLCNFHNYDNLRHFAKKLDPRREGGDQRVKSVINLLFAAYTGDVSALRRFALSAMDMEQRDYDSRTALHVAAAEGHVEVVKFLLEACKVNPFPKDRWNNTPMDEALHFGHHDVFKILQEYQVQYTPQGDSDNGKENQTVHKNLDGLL
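Human kidney-isoform GLS in 45 mM KH2PO4 pH 8.2, 0.02% Tween-20, with compound, started with 1mM L-Glutamine (added stock). Glutamate oxidase/HRP/Amplex red coupled fluorescence read at start and after 30 min at RT.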
BRCA1 expr act – activators of BRCA1 expression | MCF7-BRCA1-FFLuc reporter, luminescence, 48 h; response scale: scaled: vehicle 0%, 10 µM genistein 100% | Potency, µM (series often up to 46.1 µM), for inactives: at the highest dose activation, most hits filed as activators | 1.1% of 380,000 active; also: potency is read from the fitted curve at half-maximal effect; nearly all actives have a fitted effect of over 80% in size
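Quantitative HTS in MCF7 cells stably reporting BRCA1 expression via firefly luciferase. Compound treatment lasts 48 h at 37 °C in phenol-red free MEM. Activation is expressed relative to genistein at 10 microM and DMSO.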
N370S GC mod – inhibitors or activators of N370S glucocerebrosidase for Gaucher disease; P04062; N370S GC spleen homogenate, 4MU-glucoside fluorescence; Potency, µM (highest dose often 59.4 µM), for inactives: top-dose activity change, negative = inhibition, actives largely listed as inhibitors; 0.092% of 330,000 active; AID 2101;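 also: potency is read from the fitted curve at half-maximal effect; 0% = full enzyme activity and -100% = no enzyme basal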
The depositor's hits bear a star; ? = inconclusive; / = no result given; [ ] = dose if it differs, or a comment. A selection: hits, their analogues and other compounds. The true share with any hit is near 1.4%. Unless noted, calls follow the shape of the dose curve; as a rule, active = well fitted curve in the direction sought with a large enough effect; inconclusive = small, poorly fitted or top-dose-only effect, or another doubt; inactive = no such curve, though single readings can be large; an effect the other way counts as inactive or inconclusive.

SMILES	TSHR antagonist	TCR activator	p53 reactivation	GLS inhibitor	BRCA1 expr act	N370S GC mod
CC1CC(C(F)(F)C(F)(F)F)n2nc(C(=O)O)cc2N1 (stereo not drawn)	6	-5%	0%	16µM*	-13%	1%
CC1Cc2cc(S(=O)(=O)NCc3ccc(N(C)C)cc3)ccc2N1C(=O)C1CCC1 (stereo not drawn)	/	/	/	-3%	/	/
Cc1nc2cc(NC(=O)c3ccco3)ccc2n1C	3	-8%	-25%	-6%	-11%	-4%
O=S(=O)(O)O	/	/	/	-14%	/	-7%
CN(Cc1ccccc1)C(=O)c1ccc(CSc2nc3cccnc3n2Cc2ccccc2)cc1	/	/	/	32%	/	/
CCCN1CNc2c(c(=O)[nH]c(=S)n2CCc2ccccc2Cl)C1	/	/	/	/	32%	/
COc1ccc(CNc2cccnc2Cl)cc1	/	/	/	4%	10µM*	/
Cc1cc(C)c2oc(-c3cccc(NC(=O)COc4ccc(Cl)cc4C)c3C)nc2c1	/	/	/	/	16%	/
C/C=C\C=C/C(=O)Nc1cccc(C2=NOC3(C2)C[C@@H](C(N)=O)N(C(=O)/C=C/C=C\C)C3)c1 (stereo partly drawn)	19	-2%	4%	11µM*	4%	10%
S=C(Nc1nc2c(s1)CCCC2)NC1CC1	14	0%	?	3%	6.3µM*	0%
O=C(c1ccc2c(=O)n(-c3ccccc3)c(=O)[nH]c2c1)N1CCN(Cc2cccs2)CC1	/	/	/	/	-7%	/
Oc1ccccc1-c1nnc(COc2ccccc2)o1	-8	-9%	?	16%	60%	10%
O=C(O)Cn1nnc2ccccc21	3	-11%	0%	-6%	13%	5%
COc1ccc(NC(=S)N(CCC(C)C)C2CCN(C(C)C)CC2)cc1	-4	7%	1%	19%	-2%	-1%
COc1cc(CCC(C)=O)ccc1OC(=O)c1c(F)cccc1Cl	-3	9%	13%	-3%	8.9µM*	-6%
CSc1nc(N(CCO)CCO)c2sc3nc(-c4ccco4)c4c(c3c2n1)CCC4	10	-2%	-35%	7.1µM*	-71%	11%
CC(C)CCOCc1nc2sc3c(c2c(=O)[nH]1)CCC(C)C3 (stereo not drawn)	15	0%	9%	0%	13µM*	21%
O=C(Cn1c(=O)oc2ccccc21)NCc1ccccc1Cl	/	/	/	-2%	/	/
O=C(Nc1ccc(C(=O)O)cc1)/C(=C\C=C\c1ccccc1)NC(=O)c1ccccc1Br	20	18%	23%	21%	10µM*	1%
C/C(Cc1ccccc1)=N\NC(=O)c1ccccn1	0	-6%	?	8%	2.2µM*	-18%
CCCSC1=C(C#N)C(c2cccs2)C(C(=O)Nc2ccccc2)=C(C)N1 (stereo not drawn)	-79*	0%[46.1 µM]	17%	0%	-43%	6%
COc1ccc(CCNC(=O)c2ccc(Cl)cc2)cc1	-6	5%	1%	-22%	16%	21%
CN(C)c1ccc(NC(=O)C2C3C=CC(C3)C2C(=O)O)cc1 (stereo not drawn)	-89*	13%	9%	46%	-28%	-11%
O=C(NCc1ccco1)Nc1ccc(Br)cc1Cl	-6	/	20%	-7%	13µM*	6%
CN(C)c1ccc(/C=C/c2cnnc3ccccc23)cc1	/	/	/	/	-58%	/
SMILES	TSHR antagonist	TCR activator	p53 reactivation	GLS inhibitor	BRCA1 expr act	N370S GC mod
Cc1ccc(NC(=O)Nc2ccc3c(c2)OCO3)nc1	-11	-3%	7%	8%	?	29%
Oc1ccccc1Nc1ccccn1	-4	0%	8%	13µM*	22%	9%
Cc1cccc(NC(=O)Cc2noc3ccccc23)c1	-15	1%[46.1 µM]	?	2%	11µM*	-6%
S=C(c1ccc(-c2cccc(Cl)c2)o1)N1CCOCC1	-7	/	?	-13%	3.5µM*	3%
Cc1ccc2c(c1)c1c(n2CC(O)CNC(CO)(CO)CO)CCCC1 (stereo not drawn)	1	0%	-7%	17%	0%	11µM*
CCOc1cc(/C=C2\C(=O)ON=C2c2ccccc2)cc(Br)c1O	-5	-11%	-12%	8.9µM*	-86%	-4%
CCC(=O)Nc1ccc2c(c1)ncn2-c1ccc(OC)cc1	-15	-1%[46.1 µM]	24%	1%	80%	-1%
N[C@H]1CN(c2c(F)cc3c(=O)c(C(=O)O)cn(C4C[C@@H]4F)c3c2Cl)CC12CC2 (stereo partly drawn)	/	/	/	-4%	/	/
C[N+](C)(CCCCCC[N+](C)(C)C1c2ccccc2-c2ccccc21)C1c2ccccc2-c2ccccc21	/	/	/	-4%	/	/
CCOc1ccc(N/C(C)=C/C(=O)c2ccc3c(c2)OCCO3)cc1	9	-1%	4%	2%	4.5µM*	4%
Cn1c(CNC(=O)C(Cc2ccccc2)NC(=O)c2ccccc2)cc(=O)n(C)c1=O (stereo not drawn)	-144*	6%	-1%	-3%	-18%	-6%
C/C(=N\Nc1ccc(Cl)c(C(=O)O)c1)c1cccc([N+](=O)[O-])c1	18	-2%	5%	-5%	14µM*	-1%
c1coc(-c2nc3cc4ccccc4cc3nc2-c2ccco2)c1	/	/	/	/	-40%	/
COc1ccc(C(=O)C[n+]2cccc3cc(Cl)ccc32)cc1	/	/	/	/	-45%	/
c1ccc(-c2nc3ccccn3c2NCc2ccc3c(c2)OCO3)cc1	14	2%	2%	12%	6%	?
COc1cc(OC)cc(-n2c(=O)c3ccccc3n(Cc3ccccc3C#N)c2=O)c1	/	/	/	12%	/	/
COc1cc(OC)cc(-c2noc(-c3csc([C@@H]4O[C@H](CO)[C@H](O)[C@H](O)[C@H]4O)n3)n2)c1	/	/	/	4%	4%	/
Cc1ccc(-c2cc(C(=O)N3CCCc4ccccc43)no2)cc1	2	0%	?	-6%	3.2µM*	15%
O=C(Nc1ccccc1)c1ccc(Br)o1	5	1%	18%	2%	2%	3%[89.1 µM]
CN(C(=O)C=Cc1ccccc1)c1ccccc1	/	2%	/	-7%	72%	/

Screening results as filed in PubChem.
